Data reported in paper PMC4336329 (PLoS ONE, 2015).
Hit rate of the full screen: of about 310,000 compounds, about 14,000 (4.5%) showed an effect of 50% or more. The effect is printed as a negative number. This excerpt belongs to a sample that is enriched for strong results.
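Further: peak tail current of the secondary pulse compared with the same well before compound.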

What follows are molecules tested against human ether-à-go-go-related gene (hERG) potassium channel (human, UniProt Q12809) (assay: primary screen, population patch clamp on CHO cells stably expressing hERG; higher = less effect of the substance).
human ether-à-go-go-related gene (hERG) potassium channel, sequence (Q12809 whole entry, looked up): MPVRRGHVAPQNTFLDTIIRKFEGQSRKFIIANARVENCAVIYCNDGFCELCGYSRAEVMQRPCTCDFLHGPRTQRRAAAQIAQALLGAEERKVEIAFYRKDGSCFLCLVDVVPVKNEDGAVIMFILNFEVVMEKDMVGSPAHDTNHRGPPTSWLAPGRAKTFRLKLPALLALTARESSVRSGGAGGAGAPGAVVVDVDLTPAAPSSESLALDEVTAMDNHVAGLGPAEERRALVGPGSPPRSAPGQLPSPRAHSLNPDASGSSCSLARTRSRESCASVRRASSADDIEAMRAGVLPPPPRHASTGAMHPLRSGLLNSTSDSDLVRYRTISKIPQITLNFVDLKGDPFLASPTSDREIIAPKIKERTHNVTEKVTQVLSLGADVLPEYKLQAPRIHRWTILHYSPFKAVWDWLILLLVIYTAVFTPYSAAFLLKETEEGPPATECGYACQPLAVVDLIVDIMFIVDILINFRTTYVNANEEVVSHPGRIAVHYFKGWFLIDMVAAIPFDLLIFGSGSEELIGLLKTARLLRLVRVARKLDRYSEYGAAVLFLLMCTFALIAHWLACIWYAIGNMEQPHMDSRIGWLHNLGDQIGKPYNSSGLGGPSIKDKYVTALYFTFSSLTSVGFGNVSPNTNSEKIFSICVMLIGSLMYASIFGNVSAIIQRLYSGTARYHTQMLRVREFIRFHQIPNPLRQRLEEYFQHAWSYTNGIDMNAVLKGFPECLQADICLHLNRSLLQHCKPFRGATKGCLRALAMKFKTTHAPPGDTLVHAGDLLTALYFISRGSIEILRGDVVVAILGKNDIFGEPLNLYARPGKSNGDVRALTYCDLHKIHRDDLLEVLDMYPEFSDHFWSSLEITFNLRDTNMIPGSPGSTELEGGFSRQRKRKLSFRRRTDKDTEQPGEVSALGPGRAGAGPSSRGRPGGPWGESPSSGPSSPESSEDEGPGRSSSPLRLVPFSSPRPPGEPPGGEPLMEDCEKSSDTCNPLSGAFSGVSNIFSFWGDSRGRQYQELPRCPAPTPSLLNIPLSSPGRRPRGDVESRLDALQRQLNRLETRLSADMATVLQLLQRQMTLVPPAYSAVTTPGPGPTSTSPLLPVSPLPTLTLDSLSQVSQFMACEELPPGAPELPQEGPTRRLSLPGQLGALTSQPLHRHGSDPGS
For `CCOC(=O)Cn1c2c(c(-c3ccccc3OC)cc1=O)CCCC2`, the “hERG current change (%, negative = inhibition) at 10uM” value was 2.38%. In the case of `COc1ccc(NC(=O)CSc2nnc(-c3cccnc3)n2C)cc1`, the “hERG current change (%, negative = inhibition) at 10uM” value is reported as 8.3%. With `COc1ccccc1NC(=O)c1cccc(S(=O)(=O)N2CCN(Cc3ccccc3)CC2)c1` the “hERG current change (%, negative = inhibition) at 10uM” value was -19.6%. With `CCOC(=O)C1(CCOc2ccccc2)CCN(Cc2cccn2-c2ncccn2)CC1` the “hERG current change (%, negative = inhibition) at 10uM” value was -76.4%. For `CCOC(=O)C1CCN(Cc2nnnn2CCc2ccccc2)CC1`, the “hERG current change (%, negative = inhibition) at 10uM” value was -4.94%. With `COc1ccccc1N/C(N)=N/c1nc(C)cc(C)n1` the “hERG current change (%, negative = inhibition) at 10uM” value was -32.9%. `CN(C1CCCC1)C1CCN(C(=S)Nc2cc(F)cc(F)c2)CC1` was tested, and the “hERG current change (%, negative = inhibition) at 10uM” value was -42%. With `COc1ccc(-c2[nH]ncc2CNC(C)CCn2cccn2)c(F)c1` (stereo not drawn) the “hERG current change (%, negative = inhibition) at 10uM” value was -15.4%. In the case of `CNC(=O)c1cc2cc(OC)ccc2oc1=N`, the “hERG current change (%, negative = inhibition) at 10uM” value is reported as 10.4%. In the case of `COc1ccc(-c2noc(CCC(N)=O)n2)cc1OC`, the “hERG current change (%, negative = inhibition) at 10uM” value is reported as 3.66%. With `COc1ccc(Nc2nc3ccccc3n2C)cc1` the “hERG current change (%, negative = inhibition) at 10uM” value was 11.3%. For `CN1CCC(=NNC(=O)CN(c2ccc(Oc3ccccc3)cc2)S(C)(=O)=O)CC1`, the “hERG current change (%, negative = inhibition) at 10uM” value was 9.51%. In the case of `Cc1ccsc1CN(C)C(=O)CN1C(=O)NC(c2ccccc2)(c2ccccc2)C1=O`, the “hERG current change (%, negative = inhibition) at 10uM” value is reported as -21.5%. For `Cc1cc(C)c2nc(N(CCN(C)C)C(=O)/C=C/c3cccs3)sc2c1.Cl`, the “hERG current change (%, negative = inhibition) at 10uM” value was 17.9%. For `CCC(=O)c1cc(F)c(N2CCN(C(=O)Cc3ccccc3)CC2)cc1C`, the “hERG current change (%, negative = inhibition) at 10uM” value was -58.9%. For `COc1ccc(-n2ccnc2CN2CCCC(CO)(Cc3cccc(OC)c3)C2)cc1` (stereo not drawn), the “hERG current change (%, negative = inhibition) at 10uM” value was -24.2%. In the case of `Cc1cccc(NC(=S)N(CCCN2CCOCC2)C(C)c2cc3ccccc3o2)c1C` (stereo not drawn), the “hERG current change (%, negative = inhibition) at 10uM” value is reported as -20.9%. With `COC(=O)CSc1nnc2n(-c3ccc(OC)cc3)c(=O)c3c4c(sc3n12)CCCCC4` the “hERG current change (%, negative = inhibition) at 10uM” value was -10.6%. In the case of `COc1ccc(-c2cn(CCC(=O)O)c(-c3ccc(Cl)nc3)n2)cc1`, the “hERG current change (%, negative = inhibition) at 10uM” value is reported as 9.6%. In the case of `O=C(COC(=O)C1CC1)Nc1nc(-c2ccc(F)c(F)c2)cs1`, the “hERG current change (%, negative = inhibition) at 10uM” value is reported as 4.93%. With `CC(C)C(CCNC(=O)CC(Cc1ccccc1)c1ccco1)c1ccco1` (stereo not drawn) the “hERG current change (%, negative = inhibition) at 10uM” value was -20%. For `Brc1ccc(-c2cnc3n2CCCC3)cc1`, the “hERG current change (%, negative = inhibition) at 10uM” value was -34.2%. `COc1cc(NC(=O)CN2C(=O)NC(c3ccccc3)(c3ccccc3)C2=O)cc(OC)c1` was tested, and the “hERG current change (%, negative = inhibition) at 10uM” value was 5.79%. With `COC(=O)c1ccc(-c2ccco2)n1Cc1ccccc1Cl` the “hERG current change (%, negative = inhibition) at 10uM” value was -1.48%. For `c1ccc(-c2ccc3nnnn3n2)cc1`, the “hERG current change (%, negative = inhibition) at 10uM” value was 5.72%. `CSc1nc(NCc2ccco2)c2ccccc2n1` was tested, and the “hERG current change (%, negative = inhibition) at 10uM” value was 2.5%. For `O=C(/C(C=Nc1ccc(F)cc1)=C(/O)c1ccco1)C(F)(F)F`, the “hERG current change (%, negative = inhibition) at 10uM” value was -26.7%. For `CS(=O)(=O)N1CCC(C(=O)Nc2cccc(Cl)c2)CC1`, the “hERG current change (%, negative = inhibition) at 10uM” value was 2.18%. In the case of `COc1ccc(N2CCN(C(=O)c3cccn4c(=O)c5ccccc5nc34)CC2)cc1`, the “hERG current change (%, negative = inhibition) at 10uM” value is reported as -60.1%. For `Cc1ccc2cccc(S(=O)(=O)NC3CCS(=O)(=O)C3)c2n1` (stereo not drawn), the “hERG current change (%, negative = inhibition) at 10uM” value was -7.02%. With `COc1cc(CN2CCC(n3nccc3NC(=O)C3CC3)CC2)cc(OC)c1` the “hERG current change (%, negative = inhibition) at 10uM” value was -66.3%. `Cc1cc(N2CCN(Cc3nc(-c4ccc(Cl)cc4)oc3C)CC2)cc(C)n1` was tested, and the “hERG current change (%, negative = inhibition) at 10uM” value was -68.8%. `O=C1CC2(CCN(C(=O)c3ccccc3F)CC2)Oc2ccccc21` was tested, and the “hERG current change (%, negative = inhibition) at 10uM” value was -73.2%. For `CCOC(=O)N1CCC(N2C(=O)c3ccccc3C2Nc2ccc(S(=O)(=O)N3CCCCC3)cc2)CC1` (stereo not drawn), the “hERG current change (%, negative = inhibition) at 10uM” value was -58%. In the case of `COc1ccc(N2CCN(C(=O)NC3CC(=O)N(c4ccc(OC)cc4)C3)CC2)cc1` (stereo not drawn), the “hERG current change (%, negative = inhibition) at 10uM” value is reported as -35.9%. With `CS(=O)(=O)N(Cc1ccc(C(=O)NN=C2CCCCCC2)cc1)c1ccccc1` the “hERG current change (%, negative = inhibition) at 10uM” value was -7.08%. With `COc1ccc(N2CCN(C(=O)C3CCCN(S(=O)(=O)c4ccc(F)cc4)C3)CC2)cc1` (stereo not drawn) the “hERG current change (%, negative = inhibition) at 10uM” value was -39.2%. In the case of `CC1CCCN(C(=O)Cn2nnc(-c3ccccc3F)n2)C1` (stereo not drawn), the “hERG current change (%, negative = inhibition) at 10uM” value is reported as 13.8%. For `O=C(Cc1ccccn1)c1ccc(Cl)cc1`, the “hERG current change (%, negative = inhibition) at 10uM” value was 17%. With `CN1CCN(c2ccc([N+](=O)[O-])c(NCc3ccco3)c2)CC1` the “hERG current change (%, negative = inhibition) at 10uM” value was -51.9%. For `CCN(C(=O)CSc1ccc2ccccc2n1)C1CCS(=O)(=O)C1` (stereo not drawn), the “hERG current change (%, negative = inhibition) at 10uM” value was -7.61%. `Cn1c(=O)oc2cc(S(=O)(=O)NCCC(=O)Nc3ccc4c(c3)OCCO4)ccc21` was tested, and the “hERG current change (%, negative = inhibition) at 10uM” value was 2.4%. In the case of `CCOC(=O)c1ccc(CNC(=O)CCC(=O)O)cc1`, the “hERG current change (%, negative = inhibition) at 10uM” value is reported as 4.15%. In the case of `CC(C)n1nc(C(=O)OCn2nnc3ccccc3c2=O)c2ccccc2c1=O`, the “hERG current change (%, negative = inhibition) at 10uM” value is reported as 10.2%. With `O=C(NCc1cccnc1)C1CCN(S(=O)(=O)c2cccc(C(F)(F)F)c2)CC1` the “hERG current change (%, negative = inhibition) at 10uM” value was 2.69%. In the case of `CC1CN(C(=O)/C=C/c2ccccc2[N+](=O)[O-])CC(C)O1` (stereo not drawn), the “hERG current change (%, negative = inhibition) at 10uM” value is reported as -4.44%. `CCSc1nc(-c2ccccc2)nc2c1CCCC2` was tested, and the “hERG current change (%, negative = inhibition) at 10uM” value was 7.26%. In the case of `CCOC(=O)N1CCN(S(=O)(=O)c2ccc3c(c2)oc(=O)n3C)CC1`, the “hERG current change (%, negative = inhibition) at 10uM” value is reported as -0.295%. `O=C1N(CC(=O)N2CCc3ccccc32)CCN1Cc1ccc(Cl)cc1` was tested, and the “hERG current change (%, negative = inhibition) at 10uM” value was -11.8%. For `CCn1c(SCC(=O)NC(=O)NC(C)(C)C)nc2ccccc21`, the “hERG current change (%, negative = inhibition) at 10uM” value was 4.41%. With `Cc1ccc(N(CC(=O)NCCc2ccccc2)C(=O)c2csnn2)cc1` the “hERG current change (%, negative = inhibition) at 10uM” value was -15.4%. With `O=C(Nc1ccc(Br)cc1)C1CCCN(C2=NS(=O)(=O)c3ccccc32)C1` (stereo not drawn) the “hERG current change (%, negative = inhibition) at 10uM” value was -29.1%. For `CCn1nnc(-c2ccccc2NC(=O)C(F)(F)F)n1`, the “hERG current change (%, negative = inhibition) at 10uM” value was -9.9%. For `Cc1cc(C(=O)N2CCN(c3ncccn3)CC2)sc1-c1ccccc1`, the “hERG current change (%, negative = inhibition) at 10uM” value was -3.34%. For `N#CCc1ccccc1C(=O)OCC(=O)N(Cc1ccccc1)Cc1ccccc1`, the “hERG current change (%, negative = inhibition) at 10uM” value was -52.1%. In the case of `Cc1ccc(CN(C)C(=O)c2c(C)nn(-c3ccccc3)c2C)cc1`, the “hERG current change (%, negative = inhibition) at 10uM” value is reported as 8.12%. `NC(=O)NC(=O)CSc1nnc(-c2ccco2)n1Cc1ccccc1` was tested, and the “hERG current change (%, negative = inhibition) at 10uM” value was 5.78%. For `CCN(C(=O)CSc1nc2cc(Cl)ccc2c(=O)n1Cc1ccco1)C1CCS(=O)(=O)C1` (stereo not drawn), the “hERG current change (%, negative = inhibition) at 10uM” value was -74.7%. For `CC1CCN(c2ccc(S(=O)(=O)NC3=NCCCCC3)cc2[N+](=O)[O-])CC1`, the “hERG current change (%, negative = inhibition) at 10uM” value was -11.2%. For `CCCCCC(=O)N1CCN(c2ccc(C(C)=O)cc2F)CC1`, the “hERG current change (%, negative = inhibition) at 10uM” value was -60.9%.
